Results as given in publication PMC5700166.
Where a chain is given by its changes, count along the chain named.

Tests used:
Test in all cases: protein-binding microarray (PBM); PBM: ~300 nM protein, 6 mM HEPES pH 7.8, 80 mM KCl, 0.5 mM EDTA, 0.5 mM EGTA, 6% glycerol, 35 ng/ul poly-dIdC, 1% milk, 1 h, room temperature; Ap Aiptasia and Nv Nematostella (sea anemones) / Co Capsaspora / Aq Amphimedon (sponge) / Dm Drosophila / Hu human; RHD is the Rel homology domain; high values mean tight binding
Details in all cases: dsDNA, one strand shown
GST-Ap-NF-kB RHD = target: T1, GST-Ap-NF-kB RHD (Exaiptasia pallida (Aiptasia), UniProt A0A913YAJ5 2-422)
T1 sequence: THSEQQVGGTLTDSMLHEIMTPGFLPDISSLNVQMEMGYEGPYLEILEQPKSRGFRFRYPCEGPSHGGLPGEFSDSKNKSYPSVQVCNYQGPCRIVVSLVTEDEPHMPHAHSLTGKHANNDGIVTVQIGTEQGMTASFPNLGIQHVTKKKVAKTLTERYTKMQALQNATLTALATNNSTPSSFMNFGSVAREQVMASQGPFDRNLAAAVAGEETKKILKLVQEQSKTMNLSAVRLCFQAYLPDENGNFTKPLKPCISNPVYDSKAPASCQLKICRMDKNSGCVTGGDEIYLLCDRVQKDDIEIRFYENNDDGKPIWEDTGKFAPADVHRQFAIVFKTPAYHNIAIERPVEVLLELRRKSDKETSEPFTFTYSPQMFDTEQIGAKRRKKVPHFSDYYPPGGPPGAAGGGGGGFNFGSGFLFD

[1] = target: T2, GST-Nv-NF-kB (Cys allele) (Nematostella vectensis, UniProt E5G601 2-411)
T2 sequence: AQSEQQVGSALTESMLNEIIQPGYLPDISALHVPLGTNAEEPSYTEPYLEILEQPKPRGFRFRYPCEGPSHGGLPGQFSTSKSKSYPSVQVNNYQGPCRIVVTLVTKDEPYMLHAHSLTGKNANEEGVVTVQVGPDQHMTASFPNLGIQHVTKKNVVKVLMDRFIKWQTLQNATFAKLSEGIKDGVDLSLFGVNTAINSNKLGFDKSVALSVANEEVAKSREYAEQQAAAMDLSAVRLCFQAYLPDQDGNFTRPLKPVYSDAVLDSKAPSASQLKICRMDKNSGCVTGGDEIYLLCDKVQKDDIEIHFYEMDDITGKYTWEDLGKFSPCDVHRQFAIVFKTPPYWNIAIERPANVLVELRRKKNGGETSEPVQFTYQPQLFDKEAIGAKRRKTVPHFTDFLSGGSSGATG

[2] = target: T3, GST-Nv-NF-kB (Ser allele) (Nematostella vectensis, UniProt A7UNT2 2-411)
T3 sequence: T2 sequence with Q21R, C66S, S207N, E215Q, V217A, E225K, A268E, D399E

GST-Co-NF-kB = target: T4, GST-Co-NF-kB (Capsaspora owczarzaki, UniProt F1ARL5 200-546)
T4 sequence: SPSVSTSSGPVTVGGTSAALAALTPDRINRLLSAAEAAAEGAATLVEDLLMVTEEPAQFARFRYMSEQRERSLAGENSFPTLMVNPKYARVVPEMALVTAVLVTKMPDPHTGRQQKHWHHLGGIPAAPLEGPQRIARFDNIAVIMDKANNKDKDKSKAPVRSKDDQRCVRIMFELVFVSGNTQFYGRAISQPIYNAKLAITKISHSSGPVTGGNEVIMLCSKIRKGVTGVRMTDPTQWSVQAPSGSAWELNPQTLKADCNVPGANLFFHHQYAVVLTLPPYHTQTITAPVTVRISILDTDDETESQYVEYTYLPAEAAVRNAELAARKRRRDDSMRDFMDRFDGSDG

GST-Dm-Relish = target: T5, GST-Dm-Relish (Drosophila melanogaster, UniProt Q94527 99-473)
T5 sequence: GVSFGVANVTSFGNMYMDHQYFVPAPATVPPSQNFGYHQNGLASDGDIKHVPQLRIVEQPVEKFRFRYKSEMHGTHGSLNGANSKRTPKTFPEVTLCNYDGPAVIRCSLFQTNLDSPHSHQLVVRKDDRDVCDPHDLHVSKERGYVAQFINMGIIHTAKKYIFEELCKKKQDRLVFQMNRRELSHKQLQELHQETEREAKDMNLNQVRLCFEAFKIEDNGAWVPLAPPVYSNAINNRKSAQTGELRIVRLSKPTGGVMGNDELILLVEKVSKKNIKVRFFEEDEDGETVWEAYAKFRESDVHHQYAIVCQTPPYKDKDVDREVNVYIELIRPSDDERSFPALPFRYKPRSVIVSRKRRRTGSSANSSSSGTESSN

GST-Aq-NF-kB = target: T6, GST-Aq-NF-kB (Amphimedon queenslandica, UniProt A9Y5G7 2-389)
T6 sequence: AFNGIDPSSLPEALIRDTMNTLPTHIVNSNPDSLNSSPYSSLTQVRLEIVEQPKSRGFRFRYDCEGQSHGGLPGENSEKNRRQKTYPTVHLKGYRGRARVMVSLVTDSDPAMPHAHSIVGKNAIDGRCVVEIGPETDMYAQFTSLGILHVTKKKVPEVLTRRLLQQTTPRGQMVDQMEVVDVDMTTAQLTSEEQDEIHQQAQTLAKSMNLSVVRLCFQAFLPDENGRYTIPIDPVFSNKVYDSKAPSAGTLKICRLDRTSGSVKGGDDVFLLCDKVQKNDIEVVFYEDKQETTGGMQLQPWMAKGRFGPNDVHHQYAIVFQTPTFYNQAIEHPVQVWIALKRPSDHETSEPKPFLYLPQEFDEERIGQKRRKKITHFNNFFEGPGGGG

GST-Hu-p50 = GST-Hu-p50 (Homo sapiens, UniProt P19838 7-356)
GST-Hu-p50, sequence (P19838 7-356): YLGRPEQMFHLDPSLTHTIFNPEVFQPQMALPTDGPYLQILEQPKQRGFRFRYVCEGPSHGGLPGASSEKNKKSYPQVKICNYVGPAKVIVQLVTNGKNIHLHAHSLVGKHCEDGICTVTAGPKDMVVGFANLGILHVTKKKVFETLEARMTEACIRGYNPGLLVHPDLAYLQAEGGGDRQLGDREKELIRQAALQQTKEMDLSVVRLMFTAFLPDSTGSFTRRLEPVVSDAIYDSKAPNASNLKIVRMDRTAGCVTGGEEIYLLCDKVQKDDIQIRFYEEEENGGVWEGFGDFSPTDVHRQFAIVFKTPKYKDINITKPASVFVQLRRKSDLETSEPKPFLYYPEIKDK

Row | Sequence | binding signal (GST-Ap-NF-kB RHD) | binding signal [1] | binding signal [2] | binding signal (GST-Co-NF-kB) | binding signal (GST-Dm-Relish) | binding signal (GST-Aq-NF-kB) | binding signal (GST-Hu-p50)
1 | CCGATTAACATCAGGGGAACAAATGATGTTAATCGGGTCTTGATTCGCTTGACGCTGCTG | 3.88 z-score | 4.83 z-score | 5.44 z-score | 7.72 z-score | 3.13 z-score | 4.15 z-score | 3.24 z-score
2 | CCGATTAACATCAACAAACCCCCTGATGTTAATCGGGTCTTGATTCGCTTGACGCTGCTG | 6.74 z-score | 5.37 z-score | 6.79 z-score | 2.52 z-score | 7.26 z-score | 5.03 z-score | 6.59 z-score
3 | CCGATTAACATCATGAATTCCCATGATGTTAATCGGGTCTTGATTCGCTTGACGCTGCTG | 1.57 z-score | 3.03 z-score | 3.14 z-score | 2.17 z-score | 3.29 z-score | 2.61 z-score | 2.73 z-score
4 | CCGATTAACATCAAATTCCCGCCTGATGTTAATCGGGTCTTGATTCGCTTGACGCTGCTG | 3.27 z-score | 4.23 z-score | 4.63 z-score | 3.86 z-score | 3.49 z-score | 3.39 z-score | 3.12 z-score
5 | CCGATTAACATCAGGGGATGTGCTGATGTTAATCGGGTCTTGATTCGCTTGACGCTGCTG | 3.15 z-score | 3.45 z-score | 5.32 z-score | 1.81 z-score | 1.41 z-score | 2.79 z-score | 3.33 z-score
6 | CCGATTAACATCAAGAACCCCCTTGATGTTAATCGGGTCTTGATTCGCTTGACGCTGCTG | 7.4 z-score | 6.12 z-score | 7.11 z-score | 1.5 z-score | 8.56 z-score | 6.48 z-score | 6.86 z-score
7 | CCGATTAACATCACATTCCCCCCTGATGTTAATCGGGTCTTGATTCGCTTGACGCTGCTG | 6.91 z-score | 6.39 z-score | 6.97 z-score | 8.44 z-score | 4.58 z-score | 5.7 z-score | 5.73 z-score
8 | CCGATTAACATCAAATTGTCCCCTGATGTTAATCGGGTCTTGATTCGCTTGACGCTGCTG | 4.64 z-score | 5.87 z-score | 6.62 z-score | 6.08 z-score | 2.6 z-score | 4.84 z-score | 4.96 z-score
9 | CCGATTAACATCAGGGAACCCCCTGATGTTAATCGGGTCTTGATTCGCTTGACGCTGCTG | 13 z-score | 11.8 z-score | 10.7 z-score | 3.7 z-score | 11 z-score | 11.1 z-score | 7.62 z-score
10 | CCGATTAACATCACATGGGAATCTGATGTTAATCGGGTCTTGATTCGCTTGACGCTGCTG | 1 z-score | 2.19 z-score | 2.46 z-score | 1.08 z-score | 1.82 z-score | 1.14 z-score | 1.59 z-score
11 | CCGATTAACATCACGGGATTTGGTGATGTTAATCGGGTCTTGATTCGCTTGACGCTGCTG | 1.89 z-score | 1.93 z-score | 1.12 z-score | 1.17 z-score | 1.79 z-score | 1.61 z-score | 2.36 z-score
12 | CCGATTAACATCAGGGCCTCCCCTGATGTTAATCGGGTCTTGATTCGCTTGACGCTGCTG | 6.07 z-score | 4.43 z-score | 3.22 z-score | 2.08 z-score | 7.13 z-score | 6.75 z-score | 3.91 z-score
13 | CCGATTAACATCACGGGGATTCCTGATGTTAATCGGGTCTTGATTCGCTTGACGCTGCTG | 9.77 z-score | 9.58 z-score | 8.87 z-score | 4.28 z-score | 10.6 z-score | 7.41 z-score | 6.46 z-score
14 | CCGATTAACATCACGGAATCCCCTGATGTTAATCGGGTCTTGATTCGCTTGACGCTGCTG | 8.93 z-score | 8.59 z-score | 9.68 z-score | 3.45 z-score | 9.36 z-score | 6.48 z-score | 6.67 z-score
15 | CCGATTAACATCACGGGGAAACCTGATGTTAATCGGGTCTTGATTCGCTTGACGCTGCTG | 7.51 z-score | 7.32 z-score | 9.2 z-score | 8.87 z-score | 7.04 z-score | 6.23 z-score | 5.72 z-score
16 | CCGATTAACATCAAAAAACCCCCTGATGTTAATCGGGTCTTGATTCGCTTGACGCTGCTG | 12.1 z-score | 11.4 z-score | 12.1 z-score | 5.28 z-score | 11.4 z-score | 9.82 z-score | 8.38 z-score
17 | CCGATTAACATCAGGGGACTACCTGATGTTAATCGGGTCTTGATTCGCTTGACGCTGCTG | 7.56 z-score | 5.88 z-score | 4.89 z-score | 2.47 z-score | 7.3 z-score | 7.36 z-score | 4.79 z-score
18 | CCGATTAACATCACATTTTCCCCTGATGTTAATCGGGTCTTGATTCGCTTGACGCTGCTG | 6.76 z-score | 8.07 z-score | 10.5 z-score | 9.7 z-score | 3.97 z-score | 5.38 z-score | 6.01 z-score
19 | CCGATTAACATCAAAATTGCCCCTGATGTTAATCGGGTCTTGATTCGCTTGACGCTGCTG | 3.3 z-score | 4.73 z-score | 5.76 z-score | 3.12 z-score | 2.43 z-score | 4.55 z-score | 5.1 z-score
20 | CCGATTAACATCAGGTTTCCCCATGATGTTAATCGGGTCTTGATTCGCTTGACGCTGCTG | 6.59 z-score | 7.14 z-score | 8.78 z-score | 7.88 z-score | 4.69 z-score | 5.35 z-score | 5.34 z-score
21 | CCGATTAACATCAAATTTCCCTATGATGTTAATCGGGTCTTGATTCGCTTGACGCTGCTG | 4.13 z-score | 6.5 z-score | 6.37 z-score | 3.02 z-score | 2.55 z-score | 6.3 z-score | 5.04 z-score
22 | CCGATTAACATCAGGGAGTACCCTGATGTTAATCGGGTCTTGATTCGCTTGACGCTGCTG | 5.7 z-score | 4.14 z-score | 3.49 z-score | 1.84 z-score | 8.1 z-score | 6.66 z-score | 3.38 z-score
23 | CCGATTAACATCAGGGAGGGAAATGATGTTAATCGGGTCTTGATTCGCTTGACGCTGCTG | 2.6 z-score | 4.76 z-score | 3.78 z-score | 3.79 z-score | 1.23 z-score | 3.72 z-score | 2.8 z-score
